This note sets out measurements from PubChem BioAssay AID720690 (Broad Institute, 2013).

The assay in a line: HEK293T cytotoxicity, dose response, cytotoxicity control for miR-122 modulator project, cell-based, activator set, cherry-pick (AID 720690). To be noted: HEK293T viability, CellTiter-Glo luminescence, 48 h; series mostly up to 26 µM. (Cellular ATP, detected with luciferase, serves as a proxy for viable cell number.)

Entries with a potency or affinity are not part of this list. Activity calls are given as the source filed them.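 The calls were made as follows: active = every repeat run showing a signal drop whose fitted half-maximal concentration is at most twice the top tested concentration; inconclusive = repeat runs disagree, or flat partial drop, or poor fit; inactive = the rest.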

As to `CN1C(=O)c2cc(NS(=O)(=O)c3cccc(F)c3)ccc2OC[C@H]2O[C@@H](CC(=O)NCCN3CCCCC3)CC[C@H]21`, the call was inactive.
The result for `CCNC(=O)C[C@H]1CC[C@@H]2[C@H](COc3ccc(NC(=O)c4cccs4)cc3C(=O)N2C)O1` reads “inactive”; that for `C[C@@H]1CN([C@@H](C)CO)S(=O)(=O)c2ccc(-c3ccc(C(=O)N(C)C)cc3)cc2O[C@@H]1CN(C)C(=O)C1CCC1`, “inactive”.
As for `CO[C@H]1CN(C)C(=O)c2cc(NC(C)=O)ccc2OC[C@@H](C)N(C(=O)CC2CC2)C[C@H]1C`, the entry is “inactive”; as for `Cc1cc(C(C)(C)C)cc(S(=O)(=O)NCCc2ccncc2)c1C`, “inactive”.
As for `CC(C)OCCCNC(=O)c1ccncc1`, the entry is “inactive”; as for `C/C=C/c1ccc([C@H]2[C@@H](CO)N(Cc3ccccn3)[C@H]2CNC(=O)CC)cc1`, “inactive”; as for `CC(C)NC(=O)N1[C@H](CO)[C@@H](c2ccccc2)[C@@H]1CNC(=O)CN(C)C`, “inactive”.
On to `OC(c1cc(C(F)(F)F)nc2c(Cl)cc(Cl)cc12)C1CCCCN1` (stereo not drawn), for which the outcome was inactive.
On to `Cc1ccccc1-c1nc(CN2CCCC(C(=O)NCCCN3CCOCC3)C2)c(C)o1` (stereo not drawn), for which the compound was called inactive.
Regarding `OC[C@H]1[C@@H](c2ccccc2)[C@H](CNCC2CCC2)N1CC1CC1`, the result was inactive.
As for `C/C=C/c1ccc([C@@H]2[C@@H](CN(C)C(=O)CC)N(C(=O)NC(C)C)[C@H]2CO)cc1`, the outcome was inactive.
The result for `CO[C@H]1CN(C)C(=O)c2cc(NC(=O)C3CC3)ccc2OC[C@H](C)N(CCc2ccccc2)C[C@H]1C` reads “inactive”; that for `CNC(=O)C[C@@H]1CC[C@@H]2[C@@H](COc3ccc(NC(=O)Nc4ccccc4OC)cc3C(=O)N2C)O1`, “inactive”.
As for `CN(C)CCCNC(=O)C[C@H]1CC[C@H]2[C@H](COc3ccc(NC(=O)NC4CCCC4)cc3C(=O)N2C)O1`, the entry is “inactive”.
For the compound `COc1ccc(CN2CCOC2=O)cc1OC`, the outcome was inactive.
In the case of `COc1ccc(CNC(=O)C[C@H]2CC[C@H]3[C@H](COc4ccc(NC(=O)C(C)C)cc4C(=O)N3C)O2)cc1`, the call was inactive.
Turning to `C[C@@H]1CN([C@H](C)CO)C(=O)c2cc(-c3cccc(C#N)c3)cnc2O[C@H]1CN(C)C(=O)C1CCC1`, the call was inactive.
The result for `CCCC(=O)Nc1ccc2c(c1)C(=O)N(C)[C@@H]1CC[C@@H](CC(=O)NCC(F)(F)F)O[C@H]1CO2` reads “inactive”; that for `CCNC(=O)C[C@H]1CC[C@@H]2[C@H](COc3ccc(NC(=O)Nc4cccc(OC)c4)cc3C(=O)N2C)O1`, “inactive”.
As for `Cc1nn(C)cc1NC(=O)C[C@@H]1CC[C@H]2[C@@H](COc3ccc(NC(=O)Nc4cccc(Cl)c4)cc3C(=O)N2C)O1`, the entry is “inactive”.
The result for `COCC(=O)Nc1ccc2c(c1)C(=O)N(C)[C@H]1CC[C@@H](CC(=O)NCCCN(C)C)O[C@@H]1CO2` reads “inactive”; that for `C[C@H](CO)N1C[C@H](C)[C@@H](CN(C)CC2CCCCC2)OCCCC[C@H](C)Oc2ccc(NC(=O)Nc3cccc4ccccc34)cc2C1=O`, “inactive”.
For the compound `Cc1cc(C)cc(Oc2ccc(NC(=O)C3CC=CCC3C(=O)O)cc2)c1` (stereo not drawn), the compound was called inactive.
The result for `COc1cccc(CNC(=O)C[C@@H]2CC[C@@H]3[C@@H](COc4ccc(NC(C)=O)cc4C(=O)N3C)O2)c1` reads “inactive”; that for `C/C=C/c1ccc([C@H]2[C@@H](CO)N[C@@H]2CN(CC)C(=O)CN2CCOCC2)cc1`, “inactive”.
For `CN1C(=O)c2cc(NC(=O)c3cccc(F)c3)ccc2OC[C@H]2O[C@H](CC(=O)N3CCc4ccccc4C3)CC[C@H]21`, the call was inactive.
As for `COc1ccc(NC(=O)COC(=O)CCCc2c[nH]c3ccccc23)cc1`, the entry is “inactive”.
The result for `CCCC(NS(=O)(=O)c1ccc(Br)cc1)C(=O)O` (stereo not drawn) reads “inactive”; that for `CCCC(=O)Nc1ccc2c(c1)C(=O)N(C)[C@@H]1CC[C@H](CC(=O)NCc3cccc(F)c3)O[C@H]1CO2`, “inactive”.
The result for `c1cnc(N2CCN(Cc3c[nH]c4ccccc34)CC2)nc1` reads “inactive”; that for `CCCNC(=O)N1C[C@@H]2[C@H](c3ccccc31)[C@H](CO)N2C(=O)C1CCOCC1`, “inactive”.
As for `CCNC(=O)C[C@@H]1CC[C@H]2[C@@H](COc3ccc(NC(=O)c4ccc(C(F)(F)F)cc4)cc3C(=O)N2C)O1`, the call was inactive.
Regarding `CSc1cccc(NS(=O)(=O)c2ccccc2)c1`, the compound was called inactive.
As for `O=C(NC[C@@H]1[C@@H](c2ccccc2)[C@H](CO)N1C(=O)C1CCC1)NC1CCCC1`, the entry is “inactive”; as for `C/C=C/c1ccc([C@@H]2[C@@H](CO)N(C(C)=O)[C@H]2CN(C(=O)COC)C(C)C)cc1`, “inactive”; as for `CNC(=O)C[C@@H]1CC[C@@H]2[C@@H](COc3ccc(NC(=O)Nc4ccc(F)c(F)c4)cc3C(=O)N2C)O1`, “inactive”.
As for `COCC(=O)Nc1ccc2c(c1)C(=O)N(C)[C@@H]1CC[C@@H](CC(=O)NC3CCCC3)O[C@H]1CO2`, the entry is “inactive”; as for `C=CCNC(=S)NNC(=O)Cn1c(-c2ccccc2)cc(=O)n2ncnc12`, “inactive”; as for `Cc1cccc(NC(=O)Nc2ccc3c(c2)C(=O)N(C)[C@@H]2CC[C@@H](CC(=O)NCc4ccccc4Cl)O[C@H]2CO3)c1`, “inactive”.
Regarding `CC(C)C(=O)Nc1ccc2c(c1)C(=O)N(C)[C@H]1CC[C@@H](CC(=O)NCCCN(C)C)O[C@H]1CO2`, the compound was classed as inactive.
The result for `COCCN(C[C@@H]1[C@H](c2ccccc2)[C@@H](CO)N1C(=O)C1CCC1)C(C)=O` reads “inactive”.
As for `Cc1cccc(NC(=O)Nc2ccc3c(c2)C(=O)N(C)[C@H]2CC[C@H](CC(=O)O)O[C@H]2CO3)c1`, the result was inactive.
On to `COCC(=O)NC[C@H]1N[C@H](CO)[C@H]1c1ccc(C2=CCCC2)cc1`, for which the compound was called inactive.
For `O=C(C1CCOCC1)N1[C@H](CO)[C@H]2c3ccccc3NC[C@H]21`, the compound was called inactive.
On to `COc1cccc(C(=O)Nc2ccc3c(c2)C(=O)N(C)[C@@H]2CC[C@@H](CC(=O)NCc4ccc(F)cc4)O[C@@H]2CO3)c1`, for which the compound was classed as inactive.
As for `CN(C)C(=O)c1ccc(-c2ccc([C@H]3[C@@H](CO)N4CCCCN(C(=O)C5CCCC5)C[C@@H]34)cc2)cc1`, the call was inactive.
As to `C[C@@H]1CN([C@@H](C)CO)C(=O)c2cc(NS(=O)(=O)c3ccc(F)cc3)ccc2O[C@@H]1CN(C)Cc1ccc(-c2ccccc2)cc1`, the call was inactive.
For the compound `COc1ccc(C(O)(CC(C)C)C(CN2CCOCC2)c2ccccc2)cc1` (stereo not drawn), the result was inactive.
Regarding `CNC(=O)C[C@H]1CC[C@@H]2[C@H](COc3ccc(NC(=O)Nc4ccccc4)cc3C(=O)N2C)O1`, the outcome was inactive.
As for `Cc1cccc(NC(=O)c2sc3nc(-c4ccc(F)cc4)cn3c2C)n1`, the entry is “inactive”; as for `CC(=O)N(C[C@H]1N[C@H](CO)[C@@H]1c1ccc(-c2ccccc2)cc1)C(C)C`, “inactive”.
For the compound `CN1C(=O)c2cc(NC(=O)Cc3ccccc3)ccc2OC[C@H]2O[C@@H](CC(=O)NC3CCC3)CC[C@H]21`, the result was inactive.
As for `CN(C[C@H]1N[C@@H](CO)[C@H]1c1ccc(-c2ccccc2)cc1)C(=O)C1CCC1`, the entry is “inactive”; as for `CN1C(=O)c2cc(NC(=O)c3cccs3)ccc2OC[C@H]2O[C@H](CC(=O)NCC(F)(F)F)CC[C@H]21`, “inactive”; as for `COc1cccc(CNC(=O)C[C@@H]2CC[C@H]3[C@H](COc4ccc(NS(=O)(=O)c5ccccc5F)cc4C(=O)N3C)O2)c1`, “inactive”.
As for `CC(C)Oc1ccc(C(CCN)C2CCCCC2)cc1` (stereo not drawn), the entry is “inactive”; as for `Cc1nc(C)c(C(=O)Nc2ccc(Oc3ccccc3)cc2)o1`, “inactive”; as for `CCCC(=O)Nc1ccc2c(c1)C(=O)N(C)[C@@H]1CC[C@H](CC(=O)NCCN3CCCCC3)O[C@H]1CO2`, “inactive”.
Consider `CCCNC(=O)N1[C@H](CO)[C@@H](c2ccccc2)[C@H]1CNC(=O)c1ccccc1`, for which the outcome was inactive.
On to `C[C@@H]1CN([C@H](C)CO)S(=O)(=O)c2ccc(C3=CCCC3)cc2O[C@@H]1CN(C)C(=O)c1ccc(F)cc1`, for which the compound was classed as inactive.
With `O=C(C1CCCC1)N1C[C@H]2[C@@H](c3ccccc31)[C@H](CO)N2C(=O)Nc1cccc(F)c1`, the call was inactive.
As for `CCOc1cc(-c2nccc3cc(OC)c(OC)cc23)cc(OCC)c1OCC`, the entry is “inactive”; as for `O=C(C1CCOCC1)N1C[C@H]2[C@@H](c3ccccc31)[C@@H](CO)N2Cc1ccccc1`, “inactive”.
For `CN(C)CCCNC(=O)C[C@H]1CC[C@H]2[C@@H](COc3ccc(NC(=O)c4ccccc4F)cc3C(=O)N2C)O1`, the outcome was inactive.
Consider `CN1C(=O)c2cc(NC(=O)c3cccc(F)c3)ccc2OC[C@H]2O[C@H](CC(=O)O)CC[C@@H]21`, for which the outcome was inactive.
In the case of `CCCC#Cc1ccc2c(c1)O[C@H](CN(C)C(=O)c1ccncc1)[C@H](C)CN([C@@H](C)CO)S2(=O)=O`, the call was inactive.
The result for `C[C@H]1CN([C@@H](C)CO)S(=O)(=O)c2ccc(C3=CCCC3)cc2O[C@H]1CN(C)Cc1cccnc1` reads “inactive”.
The result for `CCN(C[C@@H]1[C@@H](c2ccccc2)[C@H](CO)N1C(C)=O)C(=O)NC(C)C` reads “inactive”.
Regarding `C[C@@H]1CN([C@@H](C)CO)S(=O)(=O)c2ccc(C#CC3(O)CCCC3)cc2O[C@@H]1CN(C)C(=O)c1cccnc1`, the call was inactive.
Consider `CO[C@@H]1CN(C)C(=O)c2ccc(NC(=O)c3ccc(Oc4ccccc4)cc3)cc2OC[C@H](C)NC[C@H]1C`, for which the result was inactive.
Regarding `CCCNC(=O)N1C[C@@H]2[C@H](c3ccccc31)[C@@H](CO)N2C(=O)C1CCOCC1`, the call was inactive.
As for `Cc1cccc(C)c1NC(=O)CSCC(=O)c1ccc(O)c(O)c1`, the entry is “inactive”; as for `CN1C(=O)c2cc(NC(=O)c3cccc(F)c3)ccc2OC[C@@H]2O[C@@H](CC(=O)NC3CCC3)CC[C@@H]21`, “inactive”; as for `CC(=O)c1cccc(S(=O)(=O)NCC2CCCCC2)c1`, “inactive”.
The result for `C[C@H](CO)N1C[C@H](C)[C@@H](CN(C)CC2CCCCC2)Oc2c(NS(=O)(=O)c3cccs3)cccc2C1=O` reads “inactive”.
`O=C(COC(=O)Cc1ccc(S(=O)(=O)N2CCOCC2)s1)Nc1ccc2c(c1)OCO2`: the outcome was inactive.
With `C[C@@H]1CN([C@H](C)CO)S(=O)(=O)c2ccc(-c3ccccc3)cc2O[C@@H]1CN(C)C(=O)c1ccc2c(c1)OCO2`, the result was inactive.
